Only some compounds are listed: those with a hit (about 4.1% of all), similar ones and a draw of the others.
Sm TGR inh: blocks Schistosoma mansoni thioredoxin glutathione reductase | Potency, µM (titrated, usually from 114 µM), for the others: top-dose activity change, negative = inhibition, actives largely listed as inhibitors | purified TGR, DTNB reduction, TNB absorbance 405 nm | 360,000 tested, 3% active | Q962Y6; note: nearly all actives have a fitted effect of over 60% in size
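Kinetic colorimetric format: TGR-catalysed, NADPH-driven DTNB reduction monitored via TNB absorbance. Enzyme dispensed at 20 nM; compound exposure 15 min at room temperature before reaction start.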
AmpC no deterg: blocks E. coli AmpC beta-lactamase in detergent-free assay; P00811; AmpC nitrocefin hydrolysis, absorbance 480 nm, 0.0001% Triton; Potency, µM (doses to about 57.1 µM), for inactives: at the top dose activity change, negative = inhibition, usual class: inhibitors; 330,000 tested, 0.52% active;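 note: plate controls were no compound for no effect and no enzyme for full effect; nearly all actives have a fitted effect of over 20% in size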
Target sequence (P00811 whole entry, looked up): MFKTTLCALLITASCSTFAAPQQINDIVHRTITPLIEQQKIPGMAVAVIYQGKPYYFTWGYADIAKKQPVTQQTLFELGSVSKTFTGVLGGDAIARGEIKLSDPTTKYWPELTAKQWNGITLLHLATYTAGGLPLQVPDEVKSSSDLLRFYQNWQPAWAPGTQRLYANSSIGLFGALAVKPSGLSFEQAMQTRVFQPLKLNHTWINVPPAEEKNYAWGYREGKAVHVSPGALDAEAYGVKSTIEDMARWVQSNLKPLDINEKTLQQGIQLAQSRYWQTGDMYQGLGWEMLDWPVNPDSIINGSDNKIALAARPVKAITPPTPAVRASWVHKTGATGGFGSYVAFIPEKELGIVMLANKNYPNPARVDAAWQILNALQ
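AmpC (5.3 nM in the dispensed reagent) in 20 mM phosphate pH 7.0 with 0.01% (detergent screen) or 0.0001% Triton X-100 was preincubated with compounds for 15 min at room temperature. Nitrocefin was then added from an 800 uM solution, and hydrolysis was followed at 480 nm.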
AmpC inh detg: blocks E. coli AmpC beta-lactamase in detergent assay | P00811 | AmpC hydrolysis of nitrocefin, absorbance 480 nm, 0.01% Triton | Potency, µM (highest dose often 114 µM), for inactives: at the top dose activity change, negative = inhibition, most hits filed as inhibitors | 370,000 tested, 0.041% active;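 note: 0% = no-compound wells and -100% = no-enzyme wells; nearly all actives have a fitted effect of over 25% in size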
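AmpC (5.3 nM in the dispensed reagent) in 20 mM phosphate pH 7.0 with 0.01% (detergent screen) or 0.0001% Triton X-100 was preincubated with compounds for 15 min at room temperature. Nitrocefin was then added from an 800 uM solution, and hydrolysis was followed at 480 nm.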
AMA1-RON2 inh: AMA1-RON2 (P. falciparum) interaction inhibition; AlphaScreen AMA1-biotinylated RON2 peptide binding; Potency, µM (doses to about 58.2 µM), for the others: at the highest dose activity change, negative = inhibition, usual class: inhibitors; 360,000 tested, 0.2% active;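 note: 0% = vehicle wells and -100% = peptide control; nearly all actives have a fitted effect of over 45% in size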
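AMA1 (3D7) with his tag at 25 nM final met compounds first, then biotinylated RON2 peptide at 25 nM; detection used donor plus acceptor beads, 10 µg/mL apiece, read by AlphaScreen after 30 min at room temperature.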
FMDV antiviral: foot and mouth disease virus antiviral activity. FMDV antiviral cell-based qHTS. Potency, µM (titrated, usually from 57.9 µM), inactives show top-dose activity change, negative = inhibition, usual class: inhibitors. 410,000 tested, 1.2% active. AID 1159524; calls by dose curve; tested in HEK293T cells; note: read-out not given here; nearly all actives have a fitted effect of over 45% in size
Starred values were filed as active, the others as inactive; ? = inconclusive; . = no result given; [ ] = remark or other dose. Unless noted, calls come from the whole dose curve; as a rule, active = well fitted curve in the direction sought with a large enough effect; inconclusive = small, poorly fitted or top-dose-only effect, or another doubt; inactive = no such curve, though single readings can be large; an effect the other way counts as inactive or inconclusive. Unless noted, % is set by controls: 0 for no effect and ±100 for the full control effect; potency is the fitted concentration of half-maximal effect.

SMILES | Sm TGR inh | AmpC no deterg | AmpC inh detg | AMA1-RON2 inh | FMDV antiviral
COC(=O)c1ccc(C(=O)NCC2Cc3cc(F)cc(-c4cncnc4)c3O2)cc1 (stereo not given) | . | . | . | . | 1%
CCC(C)[C@@H](NC(=O)OC(C)(C)C)c1nnc(S(=O)(=O)Cc2cccc(C)c2)o1 (stereo not given in full) | 2µM* | 14µM* | 18µM* | 5% | 32µM*
COc1cc(CNCC(C)C)c(Br)cc1OCC(=O)NCc1ccccc1 | 28µM* | 4% | 0% | 4% | 12%
Cc1ccc2[nH]c3c(c2c1)CCCC3NC(=O)CCl (stereo not given) | 45µM* | 30% | ? | -11% | -7%
CCCn1c(CN(Cc2ccccc2)Cc2ccccc2)nc2c1c(=O)n(C)c(=O)n2C | -9% | 130% | -9% | -6% | 25µM*
CSc1nc(N)c(N=Nc2ccc([As](=O)(O)O)cc2)c(=O)[nH]1 | 0.32µM* | -9% | -8% | 25% | -4%
Cc1ccc(-c2ccnc(-n3ncc(C(=O)N(C)CC4CCCN(C)C4)c3C)n2)o1 (stereo not given) | . | . | . | . | 0%
c1coc(Cn2nnnc2CN2CCN(C3CCCC3)CC2)c1 | 32µM* | -11% | ? | -1% | -18%
CCN1CCCC(Sc2nc3c([nH]2)c(=S)n(C)c(=O)n3C)C1 (stereo not given) | 40µM* | -24% | -1% | 82% | 66%
Cn1c(=S)c2[nH]c(SCCN3CCCC3)nc2n(C)c1=O | 40µM* | 0% | -6% | 81% | 0%
CC(=O)OCC1=C(C(=O)O)N2C(=O)C(NC(=O)COc3ccc(F)cc3)C2SC1 (stereo not given) | 14µM* | 26% | -2% | 2% | -16%
CC1=C(C(=O)OCc2ccccc2)N2C(=O)[C@@H](NC(=O)COc3ccccc3)[C@H]2SC1 | -29% | -10% | ? | -4% | -14%
O=C1C2C3C=CC(C3=C(c3ccccc3)c3ccccc3)C2C(=O)N1Cc1ccccc1 (stereo not given) | 7.9µM* | -20% | 7% | -9% | ?
COc1ccccc1-c1ccc(/C=C2/C=C(C)OC2=O)o1 | ? | -50% | -12% | -14% | 2%
COc1cccc(NC(=O)Nc2nc(-c3ccc(OC)c(OC)c3)cs2)c1 | 10% | 7% | 10% | -24% | 25µM*
CS(=O)(=O)N1CCC2(CCCN(c3cccc(-c4ccccc4)c3)C2)CC1 | . | . | . | . | -2%
COc1ccc2ccccc2c1C(=O)/C=C\c1ccoc1 | 22µM* | -39% | 7% | ? | 0%
O=C/C=C/c1c(-c2ccccc2)cc2oc3ccccc3cc1-2 | 20µM* | -38% | -13% | -22% | -8%
NS(=O)(=O)c1ccc(N=Nc2ccc(=O)[nH]c2O)cc1 | 22µM* | -24% | 0% | -20% | 4%
O=C(Nc1ccc(Nc2ccccc2)cc1)C(Cl)Cl | -4% | -20% | -4% | -21% | 13%
O=C(O)c1cccc(Nc2cc(Cl)c3nonc3c2[N+](=O)[O-])c1 | 0.35µM* | -35% | ? | -3% | 6%
Cc1cc2c(C(C)C)c(O)c(O)c(C=O)c2c(O)c1-c1c(C)cc2c(C(C)C)c(O)c(O)c(C=O)c2c1O | 50µM* | -48% | -8% | . | ?
Cc1c(CCOC(=O)C23CC4CC(CC(C4)C2)C3)sc[n+]1CC#N | 4.5µM* | 24% | 3% | 21% | ?
Cc1ccc(NC(=O)Cn2cc(S(=O)(=O)N3CCCC3)c(S(=O)(=O)N3CCCC3)c2)cc1F | -1% | . | 0% | . | 29%
O=C(NCC1CCCO1)C1CCN(C(=O)c2ccc(Br)cc2)CC1 (stereo not given) | 5% | 4µM* | -1% | 2% | -3%
SMILES | Sm TGR inh | AmpC no deterg | AmpC inh detg | AMA1-RON2 inh | FMDV antiviral
C=CCNC(=O)/C(=C/c1ccco1)NC(=O)c1ccc(Br)o1 | 20µM* | -24% | 2% | 8% | 14%
O=C(Nc1ccc(C(=O)N2CCN(c3ccccc3F)CC2)cc1)c1nsc2ccccc12 | 6% | . | 14% | . | -12%
CN(Cc1ccccc1)C(=O)[C@H]1CCC(=O)N1Cc1ccco1 | 16µM* | 10% | 2% | -4% | 7%
CCc1ccc(-n2c(CCC(=O)O)ccc2-c2cccs2)cc1 | 3.5µM* | . | 6% | . | 13%
COC(=O)CN1CCN(C(c2ccccc2)c2ccccc2)CC1 | 45µM* | 40% | ? | -1% | -15%
COc1cc(SC#N)ccc1N=Cc1c(C)[nH]n(-c2ccc(C)c(C)c2)c1=O | 6% | -15% | -12% | 0% | 13µM*
C#CC[N+](C)(C)CC#Cc1ccc(Cl)cc1 | 40µM* | -2% | ? | -1% | -2%
c1ccc(-c2nnsc2-c2ncc[nH]2)cc1 | 3% | -25% | -1% | -2% | -8%
Cc1ccc(Oc2c(C(F)(F)F)oc3c(CN4CCC(C)CC4)c(O)ccc3c2=O)cc1 | -4% | . | 18% | . | -4%
O=C(NCc1ccco1)c1cccc(Nc2nc3ccc(Br)cc3[nH]2)c1 | 1% | -35% | -3% | -1% | -7%
O=C(NCCc1ccccn1)C1CC12CCN(C(=O)c1cccc(C(F)(F)F)c1)CC2 (stereo not given) | . | . | . | . | -4%
CC(=O)Nc1ccc(Nc2ccc3cc(S(=O)(=O)N4CCCCC4)ccc3n2)cc1 | -7% | . | 2% | . | -1%
Cc1ccc(S(=O)(=O)c2nc(-c3ccccc3F)oc2NCc2ccccc2)cc1 | 48% | . | 15% | . | 36%
COc1ccc(Cl)cc1NC(=O)CSc1c2c(nc3ccccc13)CCC2 | -5% | . | -3% | . | ?
Cn1c(C(=O)N2CCCC(C(=O)NCc3ccc4c(c3)OCO4)C2)cc2sccc21 (stereo not given) | -6% | 63% | -9% | -11% | 0%
COc1ccc(NC(=O)C(Cl)=C(Cl)Cl)cn1 | 1% | -10% | ? | -17% | -7%
Cc1cccc(N2CCN(C(=O)CCCSc3nc4ccccc4[nH]3)CC2)c1C | 3% | -6% | 4% | 5% | 35µM*
Cc1cc(N)ccc1N1CCCC1 | 5µM* | 16% | -3% | 16µM* | -6%
COc1ccc(NC(=S)NC(=O)c2ccc3c(c2)OCCO3)cc1 | . | -18% | . | -12%[11.6 µM] | -7%
Cc1ccccc1NC1=CC(=O)CC(C)(C)C1 | -14% | -16% | ? | 0% | 7%
N#Cc1ccsc1NC(=O)COC(=O)CCS(=O)(=O)c1ccccc1 | . | 6% | . | 19% | 0%
Cc1cccc(C)c1OC(=O)CSc1nnc(-c2ccc3c(c2)OCO3)o1 | 0% | . | -8% | . | -31%
CC(C)C(NC(=O)/C(=C/c1ccco1)NC(=O)c1ccc(Br)o1)C(=O)O (stereo not given) | 35µM* | -15% | 4% | 34% | 10%
Cc1ccc(Sc2nc(C)c([N+](=O)[O-])c(C)c2C#N)cc1 | 5% | -42% | 6% | ? | -27%
CCCCN1C=CC(=C2C(=O)c3ccccc3C2=O)C=C1 | 0% | -19% | -1% | -15% | 10µM*
